Most compounds without a hit are left out; they make up all but 1.8% or so of the library.
TLR4-MyD88 BLA: inhibitors of TLR4-MyD88 association in cells, primary screen, cell-based, HeLa CL3-4, BLA complementation, FRET ratio | Toll-like receptor 4 (Homo sapiens) + Myeloid differentiation primary response protein … | actives 0.18% (n = 200,000) | AID 861, 2007 | HeLa CL3-4 TLR4/MyD88 BLA complementation | inhibition, % at 8.4 µM; in the data active means inhibition above about 25%;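 further: 0% = vehicle and 100% = reference inhibitor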
TLR9-MyD88 inh: inhibitors of TLR9-MyD88 association in cells, primary screen, cell-based, CHO, BLA complementation, fluorescence; Toll-like receptor 9 (Homo sapiens) + Myeloid differentiation primary response protein …; CCF4 FRET ratio; inhibition, % at 4.98 µM; actives 0.21% (n = 340,000); AID 504734, 2011;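 active means inhibition above the mean over all tested compounds plus 3 SD, cut at about 21% in these data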;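 further: 0% = DMSO only wells and 100% = clavulanate BLA inhibitor control wells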
Mcl1 Bid PPI: Mcl-1/Bid binding inhibitors, primary screen, biochemical, TR-FRET, 1536-well; Induced myeloid leukemia cell differentiation protein Mcl-1 (Homo sapiens), Q07820; TR-FRET Mcl-1/Bid-Dy647 peptide binding; inhibition, % at 21.7 µM; actives 0.97% (n = 220,000);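 active means compounds that cut the binding signal by more than half at the single screening dose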;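 further: His-tagged Mcl-1 with europium anti-His antibody binding Bid BH3 peptide; 0% = Mcl-1 plus peptide wells and 100% = peptide-only wells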
NOD2-RIPK2 inh: NOD2-RIPK2 binding disruptors in cells, primary screen, fluorescence, CHO cells, BLA complementation; actives 0.38% (n = 360,000); Receptor-interacting serine/threonine-protein kinase 2 (Homo sapiens), O43353; inhibition, % at 4.98 µM; CCF4 ratio; in the data active means inhibition above about 21%;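 further: 0% = vehicle only and 100% = reference blocker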
Mcl-1 Bim block: inhibitors of Bim peptide binding to Mcl-1, primary screen, biochemical, bead-based flow cytometry, multiplex; inhibition, % at 10 µM; AID 1009, 2008; Induced myeloid leukemia cell differentiation protein Mcl-1 (Homo sapiens), Q07820; actives 0.1% (n = 190,000); Bim peptide-Mcl-1 binding; in the data active means inhibition above about 40%;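 further: 0% = no compound tracer wells and 100% = peptide blocker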
Mcl1-Noxa inh: Mcl-1/Noxa binding inhibitors, primary screen, biochemical, TR-FRET, 1536-well | inhibition, % at 21.7 µM | actives 1.5% (n = 220,000) | AID 1022, 2008 | Induced myeloid leukemia cell differentiation protein Mcl-1 (Homo sapiens), Q07820 | TR-FRET Mcl-1/Noxa peptide binding, 2 h;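 active means compounds that cut the protein-peptide binding signal by more than 50% relative to plate controls in a single-dose test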;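 further: His-tagged Mcl-1 with rhodamine Noxa BH3 peptide and terbium anti-His antibody; 0% = Mcl-1 plus Noxa peptide wells and 100% = peptide-only wells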
An asterisk follows results filed as active; / = not tested or not shown.

SMILES	TLR4-MyD88 BLA	TLR9-MyD88 inh	Mcl1 Bid PPI	NOD2-RIPK2 inh	Mcl-1 Bim block	Mcl1-Noxa inh
Cc1nnc(NC(=O)COc2ccc3c(C)cc(=O)oc3c2)s1	-12	-7	-33	-5	-2	79*
O=S(=O)(Nc1cc(Cl)cc(Cl)c1)N1CCOCC1	/	0	/	3	/	/
O=C(O)c1ccc(-n2cc(-c3cc4ccccc4oc3=O)[nH]c2=S)cc1	0	-6	-29	0	0	50*
Cc1ccc(C(=O)Nc2ccc(N3CCCC3)cc2)c(C)c1	7	1	-32	-3	-1	75*
NS(=O)(=O)c1ccc(CCNC(=O)c2ccccc2[N+](=O)[O-])cc1	-18	-2	-8	-6	3	14
CC(=O)c1cccc(NC(=O)C2CCN(C(=O)c3ccc([N+](=O)[O-])cc3)CC2)c1	1	-2	73*	-2	-2	9
CCOc1ccc(N(C(=O)c2snc(C(N)=O)c2N)C(C(=O)NC2CCCC2)c2ccncc2)cc1 (stereo not drawn)	/	-6	/	-4	/	/
CCn1c(SCC(=O)NC(=O)NCc2ccco2)nc2sc(C)c(C)c2c1=O	3	2	-6	-3	-1	55*
CCN(c1ccc(NC(=O)COC(=O)CCc2cc(OC)c(OC)c(OC)c2)cc1)C(C)C	17	6	-11	-9	-6	59*
COc1ccc(C2C(C(N)=O)=C(C)Nc3nc(CCCO)nn32)cc1 (stereo not drawn)	/	2	/	5	/	/
COCCn1c(Cc2ccccc2)nnc1SCC(=O)Nc1oc(C)c2c(C)n[nH]c(=O)c12	/	-3	/	-8	/	/
COCCN(C(=O)c1csnn1)C(C(=O)NC1CCCCC1)c1ccc(Cl)cc1 (stereo not drawn)	/	5	/	-7	/	/
c1cncc(Nc2c3ccccc3nc3ccccc23)c1	/	-10	/	-21	/	/
Cc1cc(C)cc(NC(=O)/C=C/c2ccc([N+](=O)[O-])s2)c1	2	-1	0	9	7	20
Cn1c(=Nc2ccccc2)sc2ccccc21	2	2	-1	-17	-5	-4
N#Cc1ccc(NC(=O)COC(=O)c2cccnc2Cl)cc1	/	-12	/	1	/	/
Cc1ccccc1-n1nnnc1SCC(=O)c1c(N)n(C)c(=O)n(C)c1=O	/	2	-40	-3	/	54*
COC(=O)c1ccccc1S(=O)(=O)NNC(=O)c1nn(C)c(=O)c2ccccc12	/	1	/	1	/	/
COc1cc(/C=N\Nc2nc(-c3ccc(C)cc3)c(NC(C)=O)s2)ccc1O	/	5	-53	-3	/	83*
O=C(/C=C/c1cccs1)N1CCN(c2ccc(O)cc2)CC1	-4	3	-55	-2	2	79*
COC(=O)[C@@]1(Cc2ccc(F)cc2)[C@H]2c3cc(C(=O)N4CCCC4)n(CCc4ccc(O)c(O)c4)c3C[C@H]2CN1C(=O)c1ccccc1	-3	/	-7	/	17	65*
Cc1ccc(C(=O)c2ccccc2C(=O)O)s1	-1	11	-5	0	0	11
C#CCOCCOCCOCCNc1nc(N2CCN(C(=O)[C@H]([C@@H](C)CC)n3cc([C@@H](N)Cc4ccc(O)cc4)nn3)CC2)nc(N2CCN(C(=O)[C@H](Cc3cc4ccccc4[nH]3)n3cc([C@@H](N)C(C)CC)nn3)CC2)n1 (stereo partly drawn)	-3	/	21	/	-3	25
O=C(NCCN1CCC(n2c(=O)[nH]c3ccccc32)CC1)c1ccc(F)cc1Cl	/	/	/	10	/	/
O=C1C=Cc2ccccc2/C1=C/c1[nH]c(=O)[nH]c1O	/	-8	-30	-11	/	60*
SMILES	TLR4-MyD88 BLA	TLR9-MyD88 inh	Mcl1 Bid PPI	NOD2-RIPK2 inh	Mcl-1 Bim block	Mcl1-Noxa inh
O=C(Nc1nnc(-c2ccco2)s1)C1CC1	0	4	77*	-8	-4	7
Brc1cc2c(cc1C1Nc3ccccc3C3C=CCC31)OCO2 (stereo not drawn)	12	8	-32	4	-2	17
CCN(c1ccc(NC(=O)CN2C(=O)NC3(CCOc4ccccc43)C2=O)cc1)C(C)C (stereo not drawn)	-9	-2	12	4	-2	66*
CCN(CC)S(=O)(=O)c1ccc(C)c(NC(=O)CN2CCN(C)CC2)c1	/	-7	65*	-7	/	33
COc1ccc(-c2csc(Cc3nnc4n3CCCCC4)n2)cc1OC	0	4	55*	-5	2	62*
COC(=O)c1cc(-c2ccc(C)o2)nc2ccccc12	10	-11	2	-7	0	78*
CCn1c(C)cc(/C=C2\NC(=O)N(Cc3ccc(Cl)cc3)C2=O)c1C	9	-2	90*	-7	0	83*
COc1ccc(-n2c(=O)cc(N3CCCCCC3)[nH]c2=O)cc1	-5	0	-21	-6	-1	5
CC1CN(CCCCOc2ccc3ccccc3c2)CC(C)O1 (stereo not drawn)	-11	-11	8	-3	-3	35
S=c1[nH]nc(-c2cccc(Cl)c2)n1/N=C/c1ccc(-c2ccccc2Br)o1	/	-10	46	4	/	72*
COc1ccc(CN2CCN(S(=O)(=O)c3ccccc3)CC2)cc1Br	8	5	64*	-5	-1	48
C[C@@H]1CN([C@@H](C)CO)C(=O)CCCn2nncc2CO[C@H]1CN(C)S(=O)(=O)c1ccccc1F	/	-5	/	-2	/	/
COc1ccc(/C=N/Nc2nc(-c3ccc(C)cc3)c(NC(C)=O)s2)cc1OC	/	-5	-33	-9	/	57*
CCCCn1c(NC(=O)c2ccccc2)c(C#N)c2nc3ccccc3nc21	-12	-6	85*	8	2	67*
Cc1ccc(-c2nn(-c3ccccc3)cc2C(N)=O)o1	-11	7	-21	0	0	51*
CCOc1ccccc1/C=N/NC(=O)C[n+]1ccccc1	/	-8	/	-3	/	/
CC1(C)CC(NC(=O)COc2ccc([N+](=O)[O-])cc2)CC(C)(C)N1	0	/	-12	2	68*	22
CCCCOC(=O)Nc1ccc(N(C)C)cc1	-4	-6	-48	2	1	75*
Cc1c(N2C(=O)c3ccc(Br)cc3C2=O)c(=O)n(-c2ccccc2)n1C	-4	13	-28	-2	1	4
COc1ccc(CCNC(=O)c2ccccc2Cl)cc1OC	-4	-18	-16	-3	-4	3
O=c1c(O)c(-c2ccc(O)cc2O)oc2cc(O)cc(O)c12	6	/	-42	/	3	103*
CCc1nc(Nc2ccccc2F)c2oc3ccccc3c2n1	/	-5	/	1	/	/
